In PubChem BioAssay AID1851 (National Center for Advancing Translational Sciences (NCATS), 2009):
About 5,100 (32%) of roughly 16,000 compounds were called active. Not shown: some 25% with an inconclusive outcome. The call rests on the fitted dose curve; in most records, active means well fitted curve in the direction sought with a large enough effect; inconclusive means small, poorly fitted or top-dose-only effect, or effect the other way; inactive means no such curve, though single readings can be large or run the other way. This is one part of the list.

The compounds below were run against Cytochrome P450 3A4 (Homo sapiens) (UniProt P08684) (assay: Cytochrome panel assay with activity outcomes). Conditions: recombinant CYP, pro-luciferin dealkylation, luminescence, p450-cyp3a4; series mostly up to 57.1 µM.
On the % scale 0 is the no-effect control and ±100 the full control effect.

Sequence of Cytochrome P450 3A4 (Homo sapiens) (P08684 whole entry, looked up): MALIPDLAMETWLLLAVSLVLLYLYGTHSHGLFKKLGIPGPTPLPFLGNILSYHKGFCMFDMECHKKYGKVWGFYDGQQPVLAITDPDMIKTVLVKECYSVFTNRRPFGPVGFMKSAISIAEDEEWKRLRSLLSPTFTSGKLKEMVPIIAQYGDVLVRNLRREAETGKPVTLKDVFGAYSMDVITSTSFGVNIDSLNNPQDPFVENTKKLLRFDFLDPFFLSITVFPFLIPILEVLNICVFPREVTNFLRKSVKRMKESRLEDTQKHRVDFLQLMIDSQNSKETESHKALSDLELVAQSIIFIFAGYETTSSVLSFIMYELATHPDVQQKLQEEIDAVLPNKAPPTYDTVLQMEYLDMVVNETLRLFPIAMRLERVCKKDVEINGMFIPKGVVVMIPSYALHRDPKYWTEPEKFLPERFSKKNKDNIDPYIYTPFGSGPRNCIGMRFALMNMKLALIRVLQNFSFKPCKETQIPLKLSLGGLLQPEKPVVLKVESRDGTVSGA

Structure (SMILES)	AC50	activity, negative = inhibition
Cc1ccc(-c2ccc(/C=N\NC(=O)c3cc4c(ccc5ccccc54)o3)o2)cc1[N+](=O)[O-]	inactive	–
CCn1c(SCC(=O)Nc2ccccc2C(=O)OC)nnc1-c1ccc(N)cc1	0.631 µM (active)	–
COc1cccc(CNC(=O)CCNC(=O)Cn2ccc3ccccc3c2=O)c1	14.1 µM (active)	–
CCn1c(N)nc2ccccc21	inactive	–
N[C@@H](Cn1ccc(=O)n(Cc2ccccc2C(=O)O)c1=O)C(=O)O	inactive	–
CCOc1ccc(N(CC(=O)NCc2ccc(OC)cc2)S(=O)(=O)c2c(C)noc2C)cc1	0.631 µM (active)	–
O=C(c1ccncc1)N1CCC2(CC1)CCN(c1ncccn1)CC2	inactive	–
Cc1cc(N)ccc1NC(=O)c1ccccc1	inactive	–
Cc1cc2c(nc1C)CCCCN2C[C@H](O)CN1CCCc2nc(-c3ccc(Br)cc3)ccc21	–	-29.7% [at 11.4 µM] (inactive)
COc1ccc(-c2nsc3c(N4CCCCC4)ncnc23)cc1	inactive	–
O=S1(=O)C=C(Oc2ccc3ccccc3c2)c2ccccc21	inactive	–
COc1ccccc1-c1ccc2ncnc(N3CCN(C)CC3)c2c1	3.16 µM (active)	–
Clc1ccc2c(NC3CCC(N4CCCCC4)CC3)ccnc2c1 (stereo unspecified)	–	-1.29% [at 11.4 µM] (inactive)
C[C@@H](CC(=O)O)[C@@H](N)C(=O)O	inactive	–
CCOC(=O)c1ccc(NC(=O)CC2NCCNC2=O)cc1 (stereo unspecified)	inactive	–
CCOC(=O)c1cnc(-c2ccccc2)nc1Oc1ccc(Cl)cc1	inactive	–
CCCCC1(C)Nc2ccccc2-c2nc3ccccc3n21 (stereo unspecified)	7.08 µM (active)	–
CCCCNC(=O)C(=O)c1ccccc1NC(C)=O	inactive	–
CCCN[C@@H](C)C(=O)Nc1ccccc1C	inactive	–
COC(=O)c1[nH]c2ccc(Br)cc2c1NC(=O)Oc1ccccc1	–	10.3% [at 2.29 µM] (inactive)
CC(=O)Nc1ccc(OCC(O)Cn2c3ccccc3c3ccccc32)c(C)c1 (stereo unspecified)	3.98 µM (active)	–
CC(C)(Oc1ccc(CCNC(=O)c2ccc(Cl)cc2)cc1)C(=O)O	–	-9.06% [at 25.6 µM] (inactive)
Cc1nc2cncnc2n(Cc2ccccc2)c1=O	inactive	–
CCn1c2ccccc2c2cc(/C=N/n3cn[nH]c3=S)ccc21	7.08 µM (active)	–

Structure (SMILES)	AC50	activity, negative = inhibition
O=C(Nc1ccc2nc(-c3ccc(Br)o3)[nH]c2c1)c1ccco1	14.1 µM (active)	–
CCN1CCN(C(c2ccccn2)c2c(NC(=O)c3ccccc3)sc(C)c2C)CC1 (stereo unspecified)	8.91 µM (active)	–
CCOC(=O)C1CCCN(C(=O)CSCc2ccccc2)C1 (stereo unspecified)	25.1 µM (active)	–
COC(=O)C1C(=O)C2=C(CC1C)NC(=O)CC2c1cccc(C)c1 (stereo unspecified)	14.1 µM (active)	–
CC(=O)Nc1c2c3c(cccc3n(C)c1=O)C(=O)c1ccccc1-2	17.8 µM (active)	–
CCOC(=O)c1c(NC(=O)c2c(C)noc2C)sc2c1CCCCC2	inactive	–
O=C(NCCCN1CCN(c2ccccc2F)CC1)C1CCC(=O)N1C1CCCCC1 (stereo unspecified)	inactive	–
O=C(/C=C/c1ccccc1)NC(NC(=S)Nc1ccc(Cl)cc1)C(Cl)(Cl)Cl (stereo unspecified)	4.47 µM (active)	–
O=C(O)Cc1cc(I)c(Oc2ccc(O)c(I)c2)c(I)c1	inactive	–
CCOc1ccc(NC(=S)NC(=O)/C=C/c2ccc(OC)c(OC)c2)c([N+](=O)[O-])c1	inactive	–
CCNc1ncc2nc(CCc3ccccc3)c(=O)n(-c3ccc(OC)cc3)c2n1	6.31 µM (active)	–
C=C(C)CN(CC#N)CC(=C)C	–	-17.3% [at 11.4 µM] (inactive)
Clc1cccc(Nc2ncnc3ccc(Br)cc23)c1	14.1 µM (active)	–
CCOC(=O)c1cnn(-c2cc(Oc3ccccc3)ncn2)c1N	inactive	–
CCOc1ccc(S(=O)(=O)NCc2ccc(F)cc2)c2cccnc12	15.8 µM (active)	–
CCN(CC)C[C@@H]1CCCCN1CC(=O)N1c2ccccc2C(=O)Nc2cccnc21	12.6 µM (active)	–
COc1ccc(CSC2=C(C#N)C(=O)NC3(CCCCC3)S2)cc1	–	-12.2% [at 11.4 µM] (inactive)
CC(C)OCCCN1C(=O)c2ccccc2C1C(=O)NC1CCCCC1 (stereo unspecified)	12.6 µM (active)	–
CC(C)Cn1c(-c2nn(C)cc2Cl)n[nH]c1=S	inactive	–
Cc1ccc(-c2ccc(=O)n(CC(=O)N3CCN(c4cccc(C)c4)C(C)C3)n2)cc1 (stereo unspecified)	14.1 µM (active)	–
Cc1ccc(NC(=O)CSCC(=O)Nc2ccc(N3CCOCC3)c(Cl)c2)cc1	3.55 µM (active)	–
CC(=O)c1cc(NC(=O)c2ccccc2)c(=O)oc1/C=C/N(C)C	25.1 µM (active)	–
Cc1cc2nc(-c3ccc(SCC(=O)N4CCc5ccccc54)nc3)[nH]c2cc1C	–	-3.98% [at 2.29 µM] (inactive)
COc1ccccc1-c1cc(NCc2cccc(C)c2)ncn1	6.31 µM (active)	–

Structure (SMILES)	AC50	activity, negative = inhibition
COc1ccccc1OCC(=O)NNC(=O)c1cnccn1	–	16% [at 2.29 µM] (inactive)
Cn1c(=O)c2[nH]c(CCCCC(=O)O)nc2n(C)c1=O	–	-10.1% [at 11.4 µM] (inactive)
N=c1ccn2c(n1)O[C@H]1[C@@H](OP(=O)(O)O)[C@H](CO)O[C@H]12	–	-6.24% [at 11.4 µM] (inactive)
C/C(CC(=O)Nc1cc(Cl)ccc1Cl)=N\NC(N)=S	14.1 µM (active)	–
C[C@@H]1O[C@H](O[C@@H]2[C@@H](Oc3cc(O)c4c(c3)O[C@H](c3ccc(O)cc3)CC4=O)O[C@@H](CO)[C@@H](O)[C@H]2O)[C@@H](O)[C@H](O)[C@@H]1O	–	-18.6% [at 25.6 µM] (inactive)
O=C1CCCC2=C1C(c1ccc(Cl)cc1)C1C(=O)c3ccccc3C1=N2 (stereo unspecified)	14.1 µM (active)	–
CCN(CC)CCOC(=O)c1ccc(N)cc1	inactive	–
O=C(Nc1cc(Sc2ccccn2)cc([N+](=O)[O-])c1)c1ccc(Cl)cc1	7.94 µM (active)	–
COc1ccccc1-c1cncnc1NCc1cnc(C)cn1	1.26 µM (active)	–
O=C(COc1ccc(Cl)cc1)N(Cc1ccccc1)c1ccccn1	22.4 µM (active)	–
CC(=O)C1C(c2ccccc2OC(F)F)NC(=O)NC1(O)C(F)(F)F (stereo unspecified)	inactive	–
CCOc1ccc(Cl)cc1CNCCNCCO	inactive	–
Cc1ccc(-c2nc3ncccn3c2NC(=O)C2CC2)cc1	inactive	–
CN1CC(c2ccccn2)C2(SC(=S)N(Cc3ccccc3)C2=O)C12C(=O)Nc1ccccc12 (stereo unspecified)	4.47 µM (active)	–
COc1cc(/C=C/C(=O)Nc2cc(C(F)(F)F)ccc2Cl)cc(OC)c1OC	–	-14.2% [at 11.4 µM] (inactive)
COCCn1c(=O)c(-c2cc(F)cc(F)c2)nc2cnc(Nc3cccc(OC)c3)nc21	7.94 µM (active)	–
CCCC(=O)Nc1nnc(CCN2CCCCC2)s1	inactive	–
NC(N)=N/N=C\c1ccc(C2CCNCC2)cc1	–	-4.2% [at 11.4 µM] (inactive)
COC(=O)[C@@]1(Cc2ccccc2)[C@H]2c3cc(C(=O)N4CCCC4)n(Cc4c(CO)[nH]cc(C)c4=O)c3C[C@H]2CN1C(=O)c1ccccc1	2.51 µM (active)	–
COc1cc(C(=O)NCCC(=O)NCc2ccc3c(c2)OCO3)cc(OC)c1OC	0.447 µM (active)	–
CC(C(=O)NCc1ccc2c(c1)OCO2)N1c2cccc3cccc(c23)S1(=O)=O (stereo unspecified)	0.316 µM (active)	–
COc1ccccc1CNC(=O)c1cc2c(C)nn(Cc3ccc(F)cc3)c2s1	2.82 µM (active)	–
CCOc1cc(CN2CCN(c3ccc(C(C)=O)cc3)CC2)ccc1OC	inactive	–
COC(=O)C/C=C\[C@@H](C)[C@@H](/C=N\OC[C@@H](O)COCc1ccco1)NS(=O)(=O)c1ccc(C)cc1	3.16 µM (active)	–

Structure (SMILES)	AC50	activity, negative = inhibition
CC(=O)NCCNc1nc(-c2cccc(NS(C)(=O)=O)c2)nc2ccccc12	15.8 µM (active)	–
COc1ccc(NC(=O)N2CC3(CCN(C(=O)c4csnn4)CC3)C2)cc1	inactive	–
COc1cc2c3c(c1OC)C1(C=CC(=O)C=C1)CC3N(C(=O)c1ccccc1)CC2 (stereo unspecified)	inactive	–
O=C(O)c1ccc(CSc2nc3ccccc3o2)cc1	inactive	–
Nc1nc(-c2ccc3ccccc3c2)cc(-c2cc(-c3ccc4ccccc4c3)nc(N)n2)n1	–	-3.3% [at 11.4 µM] (inactive)
Cc1ccc(OC(=O)c2ccc(N3CCOCC3)c([N+](=O)[O-])c2)cc1	inactive	–
Nc1cc(Cl)nc(N/N=C/c2ccccc2[N+](=O)[O-])n1	14.1 µM (active)	–
Cc1ccc(SCc2[nH]nc3c2C(C(C)C)C(C#N)=C(N)O3)cc1 (stereo unspecified)	–	-16.4% [at 2.29 µM] (inactive)
O=C(Nc1ccccc1)N1CCCC(c2nc(-c3ccc(F)cc3)no2)C1 (stereo unspecified)	14.1 µM (active)	–
Cc1ccc(C(C2C(=O)CC(C)(C)CC2=O)C2C(=O)CC(C)(C)CC2=O)s1	inactive	–
O=C(c1cnccn1)N1CCC2(CC1)CN(Cc1cc(C(F)(F)F)cc(C(F)(F)F)c1)C2	inactive	–
COc1cc2c(cc1NC(=O)c1cc(-c3cccnc3)nc3ccc(C)cc13)oc1ccccc12	3.98 µM (active)	–
O=C(O)c1cc([N+](=O)[O-])ccc1NCCCc1ccccc1	inactive	–
CCCCOc1ccc(C(=O)N/C(=C\c2ccc(OC)cc2)C(=O)OCc2ccco2)cc1	3.98 µM (active)	–
CC(=O)[C@H]1CC[C@@H]2[C@H]3CC=C4C[C@@H](O)CC[C@]4(C)[C@H]3CC[C@]12C	inactive	–
Fc1ccc(Nc2ccnc(-c3ccoc3)n2)cc1	7.94 µM (active)	–
C[N+](C)([O-])CCC=C1c2ccccc2CCc2ccccc21	1.26 µM (active)	–
CC(C)CNC(=S)N1CCN(C)CC1	inactive	–
COc1ccc(-n2nnnc2/C=C\Nc2ccccc2C(=O)c2ccccc2)cc1	inactive	–
NS(=O)(=O)c1cc2c(cc1Cl)N[C@H](Cc1ccccc1)NS2(=O)=O	–	-18.4% [at 11.4 µM] (inactive)
COC(=O)[C@@]1(Cc2ccc(F)cc2)[C@H]2c3cc(C(=O)N4CCCC4)n(Cc4cccc5ccccc45)c3C[C@H]2CN1C(=O)c1ccccc1	2 µM (active)	–
CCN(CC)CCNC(=O)C(C)c1nn(C)c(=O)c2ccccc12 (stereo unspecified)	–	-0.681% [at 2.29 µM] (inactive)
Cn1cnc([N+](=O)[O-])c1Sc1nc(N)nc2c1ncn2Cc1ccccc1	–	-11.4% [at 11.4 µM] (inactive)
O=C(Nc1cccc(F)c1)N1CCCC2(CCN(C(=O)c3cnccn3)CC2)C1	12.6 µM (active)	–
